Cruzain Triton – qHTS Assay for Promiscuous and Specific Inhibitors of Cruzain (with detergent); Potency, µM, for inactives: max response, negative = inhibition, usual class: inhibitors; Cruzipain (Trypanosoma cruzi), P25779; purified cruzain, Z-FR-AMC fluorescence, 0.01% Triton; actives 0.43% (n = 200,000);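 further: plate controls were neutral wells for no effect and buffer without enzyme for full effect; nearly all actives have a fitted effect of over 40% in size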
Target sequence (P25779 123-467 limits assumed): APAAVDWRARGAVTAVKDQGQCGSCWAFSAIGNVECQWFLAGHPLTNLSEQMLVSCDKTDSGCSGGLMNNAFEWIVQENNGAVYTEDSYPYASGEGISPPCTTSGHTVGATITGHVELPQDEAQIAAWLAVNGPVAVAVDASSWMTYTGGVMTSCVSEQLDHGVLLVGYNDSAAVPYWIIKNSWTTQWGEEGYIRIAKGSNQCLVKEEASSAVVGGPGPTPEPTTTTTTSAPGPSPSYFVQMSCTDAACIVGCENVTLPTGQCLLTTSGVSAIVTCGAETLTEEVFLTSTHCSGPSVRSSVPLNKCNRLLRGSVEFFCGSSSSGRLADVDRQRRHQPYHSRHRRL
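Steps: dispense cruzain (1.5 nM final) in acetate buffer pH 5.5 with DTT and 0.01% Triton X-100; pin-transfer compounds; incubate 15 min RT; add Z-FR-AMC (2 uM final); read fluorescence every 30 s, using the 60 s intensity change.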
FBPA Giardia inh – qHTS Assay for Inhibitors of Fructose-1,6-bisphosphate Aldolase from Giardia Lamblia | AID 2451, 2010 | purified Giardia FBPA | Potency, µM (doses to about 59.6 µM), for inactives: top-dose activity, negative = inhibition, hits mostly inhibitors | actives 0.71% (n = 290,000) | A8B2U2; further: nearly all actives have a fitted effect of over 55% in size
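40 nM FBPA preincubated 10 min at RT with compound (up to 57.5 uM final), then substrate plus GAPDH/TPI/NAD/arsenate coupling and diaphorase/resazurin added. Fluorescence read after 20 min at RT, 525/598 nm.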
Cruzain inh noDet – qHTS Assay for Promiscuous and Specific Inhibitors of Cruzain (without detergent). Potency, µM, for the others: max response, negative = inhibition, usual class: inhibitors. actives 2.3% (n = 200,000). AID 1476, 2009. purified cruzain, Z-FR-AMC fluorescence, no detergent. Cruzipain (Trypanosoma cruzi), P25779;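 further: plate controls were enzyme without inhibitor for no effect and buffer without enzyme for full effect; nearly all actives have a fitted effect of over 40% in size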
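Purified cruzain at 1.5 nM, pre-incubated 15 min with compound at room temperature in 100 mM sodium acetate pH 5.5, 5 mM DTT, 0.00005% Triton X-100. Reaction started with 2 uM Z-FR-AMC; AMC fluorescence increase over 60 s gives rate.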
Starred values were filed as active, the others as inactive; ? = inconclusive; · = no result given; ! = not active in a repeat; [ ] = remark or other dose. The full list was thinned out, with hits kept by preference. The call rests on the fitted dose curve; in most records, active means well fitted curve in the direction sought with a large enough effect; inconclusive means small, poorly fitted or top-dose-only effect, or another doubt; inactive means no such curve, though single readings can be large; an effect the other way counts as inactive or inconclusive. Unless noted, on the % scale 0 is the no-effect control and ±100 the full control effect; potency means the concentration at half of the fitted maximal effect.

SMILES	Cruzain Triton	FBPA Giardia inh	Cruzain inh noDet
CC(=O)c1c(C)[nH]c(C(=O)Nc2nc(-c3ccc(Cl)cc3)cs2)c1C	-8%	-8%	-11%
NCCSCCC(=O)O	5%	·	-3%
COC(=O)c1c(NC(=O)C2c3ccccc3Oc3ccccc32)sc(C)c1C	0%	0%	25µM*
Cc1ccc2c(CC(=O)N3CCN(c4cccc(Cl)c4)CC3)coc2c1	-19%	·	-11%
CC1(C)CC(=O)C(/C=N/c2ccccn2)=C(O)C1	-3%	12%	-12%
CC(/C=C/c1ccc(N(C)C)cc1)=N/N=C1/NC(=O)CC(C(=O)Nc2ccc(Cl)cc2)S1 (stereo not drawn)	-16%	7%	?
COc1ccc(NC(=O)c2ccc3c(=O)n(Cc4ccco4)c(=S)[nH]c3c2)c(OC)c1	-3%	3%	?
O=C(Nc1nnc(C2=COCCO2)o1)c1ccc(Cl)cc1	-3%	20%	-8%
CCOc1ccc(N(C(=O)c2ccc(Cl)cc2)S(=O)(=O)c2ccc3c(c2)n(C)c(=O)n3C)cc1	1%	·	-2%
Cc1ccccc1-n1c(SCC(N)=O)nc2sc(-c3ccccc3)cc2c1=O	-5%	10%	10%
O=C(Nc1nc2ccccc2s1)c1cc(-c2ccco2)nc2ccccc12	-12%	2%	-26%
Clc1ccc(CSC2=NCCN2)cc1Cl	1%	·	-4%
Cc1ccc2c(c1)C1CN(C)CCC1N2C(=O)c1ccc(Br)o1 (stereo not drawn)	-2%	-6%	3%
COc1cc(C2C(C#N)=C(N)Oc3c2ccc2ccccc32)ccc1OCC(=O)Nc1ccc(C)cc1 (stereo not drawn)	-3%	?	10µM*
COc1ccc(C)cc1NC(=O)C(OC(=O)CNC(=O)c1cccc(F)c1)c1ccccc1 (stereo not drawn)	?	-1%	13µM*
O=C(NNc1ccnc2cc(Cl)ccc12)C1CCCCC1	·	-1%	·
O=C(NCc1ccccc1)c1ccc(NC(=O)c2nsc3ccccc23)cc1	-3%	·	-13%
CCOc1ccc(/C=C/c2nc(C#N)c(NCCCN(C)C)o2)cc1	-16%	-4%	?
O=C1c2[nH]nc(-c3ccccc3O)c2C(c2cccc(OCc3ccccc3)c2)N1CCCO (stereo not drawn)	-2%	·	-14%
CSCCC(NC(=O)c1ccc([N+](=O)[O-])cc1Cl)C(=O)OCC(=O)C12CC3CC(CC(C3)C1)C2 (stereo not drawn)	28µM*	-4%	25µM*
COc1ccc2oc(-c3ccccc3)c(C(=O)O)c2c1	·	11%	·
Cc1ccc(OCCn2cccc2/C=C2/C(=O)NC(=O)N(Cc3ccco3)C2=O)cc1	·	2%	·
N#CC1=C(N)N2C(=C(C#N)C1c1ccccc1)Sc1ccccc12 (stereo not drawn)	-2%	-11%	13µM*
O=C1C(NS(=O)(=O)c2cccs2)=C(N2CCN(c3cccc(Cl)c3)CC2)C(=O)c2ccccc21	-2%	?	13µM*
O=C(CSc1nnc(-c2c[nH]c3ccccc23)o1)N(Cc1ccccc1)c1ccc(F)cc1	-5%	-10%	13µM*
SMILES	Cruzain Triton	FBPA Giardia inh	Cruzain inh noDet
CCOC(=O)c1cccc(Nc2ccc3cc(S(=O)(=O)N4CCCCC4)ccc3n2)c1	-4%	·	25µM*
Cc1ccc(CNC(=O)CN2C(=O)CSc3ccc(S(=O)(=O)N(C)C)cc32)cc1	1%	·	10%
Cc1cccc(C(=O)Nc2ccc(C(=O)OCc3cc(=O)n4nc(CC(C)C)sc4n3)cc2)c1	1%	·	-7%
NNc1nncn1N	0%	·	7%
O=C(COC(=O)[C@H](Cc1ccccc1)NC(=O)c1cccs1)Nc1c(Cl)cccc1Cl	16µM*	0%	25µM*
COc1cc(-c2ccc(N=Nc3ccc4c(S(=O)(=O)O)cc(S(=O)(=O)O)c(N)c4c3O)c(OC)c2)ccc1N=Nc1ccc2c(S(=O)(=O)O)cc(S(=O)(=O)O)c(N)c2c1O	25µM*!	14µM*	?
COC(=O)C(C(=O)OC)C1O[C@@]23COCCC2(C)C3c2ccccc21 (stereo partly drawn)	·	-3%[12.9 µM]	·
Cc1ccc(-c2cn3c(n2)sc2cc(C(=O)NC4CCCCCC4)ccc23)c(C)c1	-1%	·	10µM*
CCC1CCc2c(sc(NC(=O)C3c4ccccc4Oc4ccccc43)c2C(=O)OC)C1 (stereo not drawn)	1%	·	4µM*
Cc1ccc(NC(=O)CSc2nc3c(c(=O)[nH]2)CCC3)cc1C	2%	-12%	?
Cc1ccc(Cl)cc1-n1nnc(-c2nc(-c3ccc4c(c3)OCO4)no2)c1C	7%	·	-9%

Screening results deposited in PubChem BioAssay by National Center for Advancing Translational Sciences (NCATS).
